Source: PubChem BioAssay
This is a sample that favours compounds with a hit; in the whole collection about 2.7% have one here.
A549 tox – Nrf2 qHTS screen for inhibitors: counterscreen for cytotoxicity; A549 ARE-Fluc cells, CellTiter-Fluor viability, 18-24 h; Potency, µM (highest dose often 46 µM), usual class: inhibitors; 390,000 compounds, 0.16% hits; AID 504648, 2011
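A549 ARE_Fluc cells in 5% FBS OPTI-MEM were exposed to compounds in concentration-response for 18-24 h at 37 deg C. Viability was read by CellTiter-Fluor fluorescence (Ex 405/Em 525) after 30 min, before the luciferase read.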
LDHA inh – qHTS assay for inhibitors of human lactate dehydrogenase. L-lactate dehydrogenase A chain (Homo sapiens), P00338. purified LDHA, NADH/diaphorase-resazurin fluorescence; hits give low values. activity change, % (values are at about 110 or 230 µM). 480,000 compounds, 0.15% hits; in the data active means activity change below about -30%; inconclusive means mostly about -25% to -30%
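LDH5 2 nM; NADH 0.06 mM, pyruvate 0.2 mM; 200 mM Tris pH 7.4, EDTA, Tween-20; 5 min RT. Detection: diaphorase 0.133 mg/mL + resazurin 37 µM, fluorescence ex540/em590 at 0 and 20 min; normalized to enzyme-free and DMSO wells.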
mIDH1 inhibitor – qHTS for Inhibitors of mutant isocitrate dehydrogenase 1 (IDH1): qHTS. Isocitrate dehydrogenase [NADP] cytoplasmic (Homo sapiens), O75874. IDH1-R132H enzyme, NADPH consumption, diaphorase/resazurin fluorescence. Potency, µM (titrated, usually from 76.6 µM), actives largely listed as inhibitors. 390,000 compounds, 0.093% hits; further: nearly all actives have a fitted effect of over 65% in size
Target sequence (O75874 whole entry R132H, stated change not applied): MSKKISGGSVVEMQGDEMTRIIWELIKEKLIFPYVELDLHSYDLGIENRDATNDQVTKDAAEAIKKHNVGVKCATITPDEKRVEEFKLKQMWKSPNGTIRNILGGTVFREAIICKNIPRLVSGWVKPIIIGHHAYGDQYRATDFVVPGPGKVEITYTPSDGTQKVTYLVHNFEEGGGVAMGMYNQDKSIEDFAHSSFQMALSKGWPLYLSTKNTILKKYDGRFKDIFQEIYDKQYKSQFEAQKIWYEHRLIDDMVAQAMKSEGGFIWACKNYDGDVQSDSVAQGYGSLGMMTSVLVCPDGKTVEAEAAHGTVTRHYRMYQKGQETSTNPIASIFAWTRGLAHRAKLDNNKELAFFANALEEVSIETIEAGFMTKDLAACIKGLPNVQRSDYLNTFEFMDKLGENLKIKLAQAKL
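IDH1-R132H (0.5 ug/mL dispensed) in pH 7.5 Tris buffer was preincubated 30 min with compound, then given a substrate mix of 0.016 mM NADPH and 2 mM alpha-KG for 80 min at room temperature; remaining NADPH was read by diaphorase/resazurin fluorescence.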
Nrf2 activator – qHTS of Nrf2 Activators | Potency, µM (doses to about 46.1 µM), most hits filed as activators | 410,000 compounds, 0.31% hits | AREc32 ARE-luciferase reporter (MCF7-derived line), luminescence, 24 h | AID 624171, 2012; further: nearly all actives have a fitted effect of over 65% in size
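AREc32 cells carrying an ARE-driven firefly luciferase, 1000 cells/well in OPTI-MEM with 5% FBS, dosed after overnight attachment and incubated 24 hr at 37 deg C. Steady-Glo luminescence read after 30 min at RT.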
12-LOX inh – Primary qHTS assay for inhibitors of human arachidonate 12S-lipoxygenase (ALOX12): Round 2; purified 12hLO, xylenol orange hydroperoxide absorbance; Potency, µM (series often up to 108 µM), usual class: inhibitors; 580,000 compounds, 1.1% hits; AID 1671190, 2021
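Hydroperoxide product was detected by ferrous iron/xylenol orange as the 573 to 405 nm absorbance ratio. Arachidonic acid at 40 uM (final) was turned over for 30 min at room temperature by 150 nM human 12hLO, pH 7.0 Hepes buffer, after 15 min compound preincubation.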
Nrf2 block – Nrf2 qHTS screen for inhibitors; A549 ARE-Fluc reporter, luciferase luminescence, 18-24 h; Potency, µM (titrated, usually from 46 µM), hits mostly inhibitors; 360,000 compounds, 2.1% hits; further: nearly all actives have a fitted effect of over 60% in size
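A549 ARE_Fluc cells, 5000/well, 5% FBS OPTI-MEM; compounds in dose-response, 18-24 h at 37 °C/5% CO2; CellTiter-Fluor viability read (Ex 405/Em 525), then BugLite luciferase luminescence = Nrf2 activity.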
IDH1 autofl – qHTS for Inhibitors of mutant isocitrate dehydrogenase 1 (IDH1): Cherrypicks Autofluorescence Interference | shares compounds with mIDH1 inhibitor | Resorufin detection reagent fluorescence interference, cell-free | inhibition of signal, % at 51.2 µM | 750 tested, under 10 active
IDH1 WT – qHTS for Inhibitors of mutant isocitrate dehydrogenase 1 (IDH1): Cherrypicks in WT IDH1; WT IDH1 enzyme, NADPH diaphorase/resazurin fluorescence; 750 compounds, 9% hits; Potency, µM (doses to about 115 µM), usual class: inhibitors; shares compounds with mIDH1 inhibitor; further: nearly all actives have a fitted effect of over 55% in size
Target sequence (O75874 whole entry, looked up): as the sequence (O75874 whole entry R132H, stated change not applied) above, with H132R counted along it
IDH1 R132H conf – qHTS for Inhibitors of mutant isocitrate dehydrogenase 1 (IDH1): Confirmation of Cherrypicks | IDH1 R132H enzyme, NADPH diaphorase/resazurin fluorescence | shares compounds with mIDH1 inhibitor | Potency, µM (doses to about 76.6 µM), most hits filed as inhibitors | 750 compounds, 83% hits; further: nearly all actives have a fitted effect of over 50% in size
Hits are given with their value; . = inactive; ? = inconclusive; / = no result given; [ ] = another dose, or the depositor's remark. Unless noted, the call rests on the fitted dose curve; in most records, active means well fitted curve in the direction sought with a large enough effect; inconclusive means small, poorly fitted or top-dose-only effect, or another doubt; inactive means no such curve, though single readings can be large; an effect the other way counts as inactive or inconclusive.

SMILES | A549 tox | LDHA inh | mIDH1 inhibitor | Nrf2 activator | 12-LOX inh | Nrf2 block | IDH1 autofl | IDH1 WT | IDH1 R132H conf
CCCCCCc1ccc(-c2ccc(C(=O)OCC)cc2)nc1 | / | . | / | / | . | / | / | / | /
O=C1COc2ccc(S(=O)(=O)CCC(=O)N3CCN(c4cccc(Cl)c4)CC3)cc2N1 | . | . | . | . | . | ? | / | / | /
CC(NC(=O)/C(=C\c1ccc(Br)cc1)NC(=O)c1ccc(Br)o1)C(=O)O (centres undefined) | / | . | / | / | ? | / | / | / | /
CCCCc1ccc(NC(=O)C2CC3CCC2C3)cc1 (centres undefined) | / | . | / | / | . | / | / | / | /
CC(C)=CCC/C(C)=C/CNC(=O)C[C@H]1C[C@H](C(=O)N2CCCCC2)[C@@]2(C)c3[nH]c4cc(CCC(=O)N(C)C)ccc4c3CCN2C1=O | . | . | ? | . | / | ? | . | . | 25µM
CCc1ccc2c(c1)C(NC(C)=O)C(=O)N2CCN1CCOCC1 (centres undefined) | . | . | 46µM | . | 45µM | . | . | ? | 25µM
Cc1ccc(C(NC(=O)C(C)C)c2cc([N+](=O)[O-])c3cccnc3c2O)cc1 (centres undefined) | ? | . | ? | . | 16µM | 18µM | . | ? | 28µM
Brc1ccc(-c2csc(NNC3=NCCCCC3)n2)cc1 | . | . | 26µM | . | ? | . | . | . | ?
O=C(NC1CCS(=O)(=O)C1)c1n[nH]c(=O)c2ccccc12 (centres undefined) | / | . | / | / | . | / | / | / | /
O=C(NCCc1cccc(O)c1)Nc1ccc(F)cc1F | / | . | / | / | . | / | / | / | /
C/C(=N\NC(N)=S)c1cc(-c2ccccc2)c(-c2ccccc2)s1 | . | . | ? | . | . | . | . | . | ?
C=CS(=O)(=O)c1c2cc(OC)ccc2nc2ccc(OC)cc12 | . | . | ? | ? | . | . | . | 28µM | 10µM
Cc1ccccc1N=C1c2cc([N+](=O)[O-])ccc2-c2ncccc21 | . | . | ? | . | . | . | . | . | 22.4µM
CCCCn1c(SCC(=O)Nc2ccc3c(c2)OCCO3)nnc1C(CC)N(C)C (centres undefined) | . | . | . | . | . | ? | / | / | /
COc1ccc(NS(=O)(=O)c2ccc(NC(=S)NC(=O)c3cccnc3)cc2)nn1 | . | . | . | . | ? | ? | / | / | /
CCN(CC)C(=O)c1sc2c(c1C)c(=O)n(CCc1ccccc1)c(=O)n2Cc1cccc(Cl)c1 | . | . | 32µM | . | . | / | . | . | 11µM
CCOC(=O)C(=Cc1ccncc1)C(=O)OCC | / | . | / | / | . | / | / | / | /
O=S(=O)(c1ccc(NC(=S)NN=Cc2ccccc2O)cc1)N1CCCCC1 | ? | . | 46.5µM | . | ? | ? | . | . | 22.4µM
Cc1ccc(C(C(=O)NC2CCCC2)N(C(=O)Cc2cccs2)c2cccc(C)c2C)o1 (centres undefined) | ? | . | 9.3µM | . | . | ? | . | . | 6.3µM
Cc1ccc(-c2nnc(Nc3ccccc3)c3ccccc23)cc1S(=O)(=O)N1CCOCC1 | . | . | . | . | . | . | / | / | /
C=C(C)CC1NC2CC(C)(C)C1c1c(Br)cccc12 (centres undefined) | / | . | / | / | ? | / | / | / | /
S=C(Nc1cccc2ccccc12)NC1CCCCC1 | . | . | ? | . | 45µM | ? | . | ? | .
CCn1c(=O)c2cc(C(=O)N(C)c3cc(C)ccc3C)sc2c2ccccc21 | . | . | ? | . | . | . | . | . | 20µM
CC(=O)N1CCN(CC(=O)Nc2c(C#N)c(C)c(C)n2C2CCCCC2)CC1 | / | . | / | / | . | / | / | / | /
Clc1ccc(OCCN2CCN(Cc3nc(C4CC4)no3)CC2)cc1 | / | . | / | / | . | / | / | / | /
SMILES | A549 tox | LDHA inh | mIDH1 inhibitor | Nrf2 activator | 12-LOX inh | Nrf2 block | IDH1 autofl | IDH1 WT | IDH1 R132H conf
O=C(O)c1cccc(S(=O)(=O)N2CCN(C(c3ccccc3)c3ccccc3)CC2)c1 | . | . | ? | . | . | . | . | . | 32µM
CCOCCCNC(=O)c1cc2c(=O)[nH]c(-c3ccccc3)cn2n1 | / | / | / | / | . | / | / | / | /
COc1ccc(CN(CCC(c2ccc(F)cc2)C2CCOC(C)(C)C2)C(=O)c2ccco2)cc1 (centres undefined) | ? | . | ? | . | ? | ? | . | . | ?
Cc1cc(-c2ccc(NC(=O)CC#N)c(C)c2)ccc1NC(=O)CC#N | / | . | / | / | . | / | / | / | /
Cc1ccccc1-c1cc(C(=O)Nc2nn[nH]n2)c2ccccc2n1 | / | . | / | / | ? | / | / | / | /
COc1ccccc1N1CCN(C(=O)C(F)F)CC1 | . | . | . | . | . | . | / | / | /
O=c1c(C=Nc2cccc(C(F)(F)F)c2)c[nH]n1-c1cccc(Cl)n1 | . | . | . | . | . | . | / | / | /
O=C(Nc1ccnn1Cc1cccc(Cl)c1)C1CCN(S(=O)(=O)c2ccc(Cl)cc2)CC1 | / | . | / | / | ? | / | / | / | /
COc1ccc(N2C(=O)CCSC23C(=O)N(Cc2ccc(F)cc2)c2ccccc23)cc1 (centres undefined) | . | . | 32µM | . | . | . | . | . | 35µM
CCN(C(=O)CSc1nc2n[nH]c(C)c2c(=N)n1-c1ccc(Cl)c(C)c1)c1cccc(C)c1 | . | . | 46µM | . | . | . | . | . | 22µM
O=C(NCc1ccccc1)c1cc(=O)c2ccccc2o1 | . | . | . | . | . | ? | / | / | /
